Mtb FBA inh: inhibits M. tuberculosis FBA enzyme. P9WQA3. purified M. tuberculosis FBA, fluorescence read-out. inhibition, % at 1 µM. 2.3% of 360,000 active. AID 588726;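 also: 0% = vehicle and 100% = reference inhibitor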
Target sequence (P9WQA3 whole entry, looked up): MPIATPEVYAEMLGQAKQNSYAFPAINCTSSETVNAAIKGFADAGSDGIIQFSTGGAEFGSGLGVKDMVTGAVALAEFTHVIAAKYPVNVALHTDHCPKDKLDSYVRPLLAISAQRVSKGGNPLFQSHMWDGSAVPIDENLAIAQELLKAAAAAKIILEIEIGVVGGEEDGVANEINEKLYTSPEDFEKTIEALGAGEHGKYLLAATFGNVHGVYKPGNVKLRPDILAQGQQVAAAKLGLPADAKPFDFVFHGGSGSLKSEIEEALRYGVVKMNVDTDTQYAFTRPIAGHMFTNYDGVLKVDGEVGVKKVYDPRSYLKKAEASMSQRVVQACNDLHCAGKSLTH
PrPC TRFRET: inhibitors of human cell surface prion protein PrPC. AID 720596. inhibition, % at 13.8 µM. P04156. 0.43% of 370,000 active. TR-FRET read-out; in the data active = inhibition above about 24%; also: 0% = median of the test wells and 100% = reference compound wells
GDH-TPI counter-1: counter-screen for M. tuberculosis FBA inhibitors: GDH-TPI coupled enzymes | AID 588335 | inhibition, % at 4.8 µM | GDH-TPI coupled enzyme counterscreen, NADH absorbance | 1.2% of 360,000 active; in the data active = inhibition above about 30%;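 also: 0% = DMSO wells and 100% = wells lacking the enzyme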
RecA splice inh: Mtb RecA intein splicing inhibition. P9WHJ3. inhibition, % (no concentration beside the values). cell-free RecA intein splicing, fluorescence. 0.75% of 290,000 active; in the data active = inhibition above about 30%;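 also: 0% = vehicle wells and 100% = reference inhibitor control wells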
BJeLR lethal: BJeLR cell viability loss; 0.17% of 300,000 active; BJeLR (HRASV12) viability, CellTiter-Glo ATP luminescence, 48 h; inhibition, % (no concentration beside the values); in the data active = inhibition above about 50%
Mtb FBA inh conf: Mtb FBA inhibition, confirmed. inhibition, % at 1 µM. shares compounds with Mtb FBA inh. AID 651616. 78% of 5,600 active. purified M. tuberculosis FBA, fluorescence read-out;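 also: 0% = vehicle wells and 100% = reference inhibitor wells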
GDH-TPI counter-2: GDH-TPI inhibition counter-screen for FBA inhibitors | shares compounds with Mtb FBA inh | GDH-TPI coupled enzyme counterscreen, fluorescence | inhibition, % at 1 µM | 81% of 5,600 active; in the data active = inhibition above about 10%
Numbers without * were called inactive; · = no result shown; + = active, no number. Sampled rows, rich in hits. Any-hit rate of the full collection: about 4.2%. Rule as the data show it, unless noted: active = inhibition above about 27%; inactive = the rest.

SMILES	Mtb FBA inh	PrPC TRFRET	GDH-TPI counter-1	RecA splice inh	BJeLR lethal	Mtb FBA inh conf	GDH-TPI counter-2
CCCCCC(=O)NC1CCCCN(Cc2ccc(C)cc2)C1=O (stereo not given)	·	-4.0	·	·	·	·	·
CC(C)(N[C@@H](Cc1c[nH]c2ccccc12)C(=O)NCCCc1ccccc1)C(=O)NCc1ccccc1	·	2.6	·	·	·	·	·
COc1ccc(CN(CC#Cc2ccc(C)cc2)C(N)=NC(=O)CCc2ccccc2)c(OC)c1	·	0.8	·	·	·	·	·
COc1ccc(NC(=O)C2(C)Cc3c(-c4ccc(N(C)C)cc4)ccnc3O2)cc1 (stereo not given)	33.5*	1.0	18.6	·	·	104.3*	91.3*
CCCN1C(=O)c2ccccc2NC1c1ccc(Br)cc1 (stereo not given)	68.4*	0.2	13.3	4.1	-13.2	68.0*	59.5*
CC(=O)Nc1cccc2c1C(=O)NC2=O	28.1*	-0.4	1.9	-0.6	9.8	54.4*	43.2*
COc1ccc(S(=O)(=O)Cc2ccc(C(=O)NCc3ccccc3)o2)cc1	1.2	11.3	1.7	-1.3	7.8	·	·
O=C(NCc1ccco1)O[C@H]1CC[C@@]23CCCN2C(=O)CCC[C@H]3C1	·	-4.3	·	·	·	·	·
Cc1ccc2cc(C#N)c(NCCNC(=O)C3CCC3)nc2c1C	52.5*	-0.6	-0.9	-6.6	10.7	2.5	-1.7
NC(=O)c1c(N)[nH]c(C(=O)c2ccccc2)c1-c1ccc(Br)cc1	·	-5.3	·	·	·	·	·
Cc1ccc(-n2nc3ccc(N)cc3n2)cc1	64.2*	-1.8	20.4	-29.6	-2.2	39.4*	23.3*
Cc1cccc2c(C(=O)O)cc(-c3cccnc3)nc12	6.0	-8.5	4.5	-1.5	-2.1	·	·
O=C(Nc1nccs1)c1cccnc1Cl	3.0	10.2	13.0	-0.2	2.8	·	·
COC(=O)c1ccc(C(=O)OC)c(NC(=O)/C=C/C(=O)O)c1	57.4*	2.5	0.0	-3.7	-7.1	52.3*	50.0*
CCCC#Cc1ccc(CC[C@H]2O[C@H]3CC[C@@H](CO)O[C@H]3C[C@H]2NC(=O)CN2CCOCC2)cc1	·	4.7	·	·	·	·	·
COc1cc2c(cc1OC)C(C)N(C(=O)c1cc3c(s1)-c1ccccc1OC3)CC2 (stereo not given)	58.8*	7.3	18.8	12.3	-0.3	36.7*	32.6*
COc1cc(F)ccc1Oc1cccc2c1S(=O)(=O)N([C@H](C)c1ccccc1)C[C@@H](COCc1ccccc1)O2	·	1.4	·	·	·	·	·
O=C(CSc1nc2ccccc2nc1N1CCCCC1)NCc1ccc(Cl)cc1Cl	·	0.5	·	·	·	·	·
CC(C)CN1C(=O)[C@@]2(CC(=O)N(C)C2c2ccccc2)c2cc(-n3cc(CCc4ccccc4)nn3)ccc21 (stereo not given in full)	·	-1.0	·	·	·	·	·
C[C@@H]1[C@H](O)[C@@H](C)/C=C/C=C/C=C/C=C/C=C/C=C/C=C/[C@H](OC2O[C@H](C)[C@@H](O)[C@H](N)[C@@H]2O)C[C@@H]2O[C@](O)(C[C@@H](O)C[C@@H](O)[C@H](O)CC[C@@H](O)C[C@@H](O)CC(=O)O[C@H]1C)C[C@H](O)[C@H]2C(=O)O (stereo not given in full)	·	-2.5	·	·	·	·	·
CCCNC(=O)c1ccc(-c2nc3ccccc3s2)s1	48.2*	-38.0	32.3*	-5.8	1.2	99.6*	65.9*
C[C@H]1C2CC(OC(=O)Nc3ccc(C(F)(F)F)cc3)C(C2)[C@H]2CCCCN21 (stereo not given in full)	·	3.4	·	·	·	·	·
Cn1c(=O)oc(=O)c2ccccc21	93.7*	9.3	17.0	·	·	134.9*	116.1*
COc1ccc2[nH]c3c(=O)n(N)c(=O)[nH]c3c2c1	107.1*	-9.8	14.0	-2.0	-5.5	33.0*	31.0*
C#CCn1c(=NC(=O)c2sc3ccccc3c2Cl)sc2cc(S(N)(=O)=O)ccc21	39.0*	-3.5	42.0*	-5.3	3.5	+	+
SMILES	Mtb FBA inh	PrPC TRFRET	GDH-TPI counter-1	RecA splice inh	BJeLR lethal	Mtb FBA inh conf	GDH-TPI counter-2
COC(=O)c1cc(-c2ccc(OC)cc2F)nc2nc(SC)[nH]c(=O)c12	27.2*	-2.1	17.0	1.1	-12.6	+	+
CCOc1ccc2nc(C)cc(C(=O)O)c2c1	87.0*	6.0	12.0	2.6	-11.3	73.9*	50.7*
O=C(NC1CC1)c1ccc2c(c1)N(Cc1ccc(Cl)cc1)CCS2	105.7*	-5.2	6.6	3.0	-0.9	53.9*	47.8*
CCCCC(c1nnnn1CCOC)N1CCN(CC)CC1 (stereo not given)	38.2*	-1.1	8.7	·	·	91.0*	61.8*
COC(=O)[C@]12C[C@H](CC(=O)NCCCCc3ccccc3)C(=O)N(Cc3ccccc3)C1=C[C@H](C(C)(C)C)O[C@@H]2C	·	-1.6	·	·	·	·	·
Nc1c(C(=O)NCCc2ccccc2)sc2nc(N3CCOCC3)c3c(c12)CCCC3	82.1*	8.5	16.1	-0.5	0.0	26.3	14.1*
c1ccc(C2CC(c3cccs3)=NN2c2ccccc2)cc1 (stereo not given)	87.0*	7.1	7.4	-7.1	-1.7	170.6*	119.0*
CCCCc1c(-c2ccccc2OC)ncn1C(C)c1ccc(Cl)cc1 (stereo not given)	·	2.4	·	·	·	·	·
COc1nnc(-c2ccc(N3CCOCC3)c(NC(=O)C3CCCCC3)c2)c2ccccc12	2.0	-5.2	4.4	1.2	13.9	·	·
CC(=O)N1C[C@@H](CO)[C@@H]2C[C@H]1c1ccccc1N2C	·	-3.5	·	·	·	·	·
COc1ccccc1-c1cc2nc(-c3ccccc3)cc(N3CCN(C(=O)c4ccoc4)CC3)n2n1	55.5*	13.6	12.4	·	·	4.4	0.6
Cc1cc(N2CCN(C)CC2)n2cc(-c3ccc(F)cc3)nc2n1	68.6*	-4.5	17.1	0.0	-2.8	40.8*	36.9*
CCC1(C(=O)OC)CCc2c(cc(OC)c3ccccc23)C1=O (stereo not given)	28.3*	·	3.6	·	-7.3	110.6*	70.6*
Cc1ccc(S(=O)(=O)Nc2ccccc2C(=O)NCc2cccnc2)cc1	50.6*	-6.9	-2.2	-3.2	6.1	58.7*	47.9*
Cc1ccc(S(=O)(=O)NNC(=O)c2ccccc2-n2cccc2)cc1	31.6*	-3.7	4.1	-5.4	2.6	57.4*	51.9*
COCC1OC(OC(C)C(O)c2cnc3nc(N)[nH]c(=O)c3n2)C(O)C(OC)C1O (stereo not given)	103.4*	-3.9	-4.2	·	·	92.4*	66.0*
CC1CCCCC1N(C(=O)c1cc(C2CC2)on1)C1CCCCCC1 (stereo not given)	·	-11.3	·	·	·	·	·
NC(=O)C1CCN(C2=C(NS(=O)(=O)c3ccccc3)C(=O)c3ccccc3C2=O)CC1	2.8	-46.0	29.7	-1.0	12.4	·	·
CN1CCCc2cc3c(C(F)(F)F)cc(=O)oc3nc21	30.5*	-4.6	7.5	-430.0	3.8	129.8*	110.7*
Cn1c(=O)n(C)c2cc(S(=O)(=O)Nc3ccccc3C(=O)O)ccc21	28.9*	-6.0	10.6	0.0	-6.2	+	+
Nc1[nH]c(C(=O)c2ccccc2)c(-c2ccc3ccccc3c2)c1C(=O)NCc1cccc2ccccc12	·	-0.9	·	·	·	·	·
